{
  "source": "PubChem BioAssay (NCATS)",
  "note": "Records with an inconclusive call do not appear. A call without a number means that no potency is given here. Calls of active or inactive are those of the source. Calls follow the shape of the dose curve; as a rule, active = well fitted cell-killing curve with a large enough effect; inconclusive = small, poorly fitted or top-dose-only effect, or effect the other way; inactive = flat fitted curve, though single readings scatter.",
  "data": [
    {"system": "Tov-21-G", "assay": "Primary qHTS to identify gynecologic anti-cancer compounds using libraries of approved drugs and bioactive compounds (AID 1345084); also: nearly all actives have a fitted effect of over 55% in size", "settings": "Gynecologic cancer cell panel viability, ATPlite luminescence, 48 h; series mostly up to 57.5 µM", "method_in_brief": "(§1)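 Measured: luminescence after ATPlite addition (15 min, RT). Exposure: 48 h, 37 C, 5% CO2.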", "values": [
      {"compound": "CC(C)=CCC/C(C)=C/Cc1ccc(O)c(C2OC(=O)c3cc(C(=O)O)cc(O)c32)c1O", "note": "(configuration not stated)", "Potency": "inactive"},
      {"compound": "NC(=O)C(CCC(F)(F)F)N(Cc1ccc(-c2ncon2)cc1F)S(=O)(=O)c1ccc(Cl)cc1", "note": "(configuration not stated)", "Potency": "inactive"},
      {"compound": "COc1cc(C)c(C(=O)O[C@H]2[C@@H](OC(C)=O)[C@H](n3ccc(=O)[nH]c3=O)O[C@@H]2CO)c(OC)c1", "Potency": "inactive"},
      {"compound": "CC1=C(CCC(C)CC(=O)O)[C@@]2(C)CCCC(C)(C)C2CC1=O", "note": "(some centres not stated)", "Potency": "inactive"},
      {"compound": "C[C@@H]1O[C@@H](O[C@H]2[C@H](O)[C@@H](O)[C@H](OC3CCC4(C)C5CCC(C)(C(CO)OC6OC(CO)C(O)C(O)C6O)CC5=CCC4C3(C)C)O[C@@H]2CO)[C@H](O)[C@H](O)[C@H]1O", "note": "(some centres not stated)", "Potency": "inactive"},
      {"compound": "CC1(C)CCCC2(C)C=C(C(=O)O)C(O)CC12", "note": "(configuration not stated)", "Potency": "inactive"},
      {"compound": "CC12CCC3c4ccc(OC5OC(C(=O)O)C(O)C(O)C5O)cc4CCC3C1CCC2O", "note": "(configuration not stated)", "Potency": "inactive"}
    ]},
    {"system": "Tov112D", "assay": "Primary qHTS to identify gynecologic anti-cancer compounds using libraries of approved drugs and bioactive compounds (AID 1345084); also: nearly all actives have a fitted effect of over 55% in size", "settings": "Gynecologic cancer cell panel viability, ATPlite luminescence, 48 h; series mostly up to 57.5 µM", "method_in_brief": "as §1", "values": [
      {"compound": "C[C@@H]1O[C@@H](O[C@H]2[C@H](O[C@H]3CC[C@@]4(C)C(CC[C@]5(C)C4C=C[C@]46OC[C@@]7(CCC(C)(C)C[C@H]74)[C@@H](O)C[C@]65C)[C@]3(C)CO)O[C@H](CO)[C@@H](O)[C@@H]2O[C@@H]2O[C@H](CO)[C@@H](O[C@@H]3O[C@@H](C)[C@H](O)[C@@H](O)[C@H]3O)[C@H](O)[C@H]2O)[C@H](O)[C@H](O)[C@H]1O", "note": "(some centres not stated)", "activity change, negative = cytotoxicity": "-4.43% [at 11.6 µM] (inactive)"},
      {"compound": "Cc1ccccc1NC(=O)Nc1ccc(CC(=O)N(C)[C@@H](CC(C)C)C(=O)NCC[C@H](NC(=O)[C@@H]2CCCN2S(=O)(=O)c2cc(Cl)cc(Cl)c2)C(=O)O)cc1", "Potency": "inactive"},
      {"compound": "CCc1c(-c2ccccc2)c(-c2ccccc2)nn1-c1ccccc1-c1cccc(OCC(=O)O)c1", "Potency": "inactive"},
      {"compound": "COc1ccc(C(O)C(C)OC2OC(CO)C(O)C(O)C2O)cc1", "note": "(configuration not stated)", "Potency": "inactive"},
      {"compound": "CC(C)=C/C=C\\[C@H](C)[C@H]1CC[C@]2(C)C[C@@H]3C(C)=CC(=O)C3/C(CO)=C\\C[C@@H]12", "note": "(some centres not stated)", "Potency": "inactive"},
      {"compound": "CC1CCC2(C(=O)O)CCC3(C)C(=CCC4C5(C)CCC(O)C(C)(CO)C5CCC43C)C2C1(C)O", "note": "(configuration not stated)", "Potency": "inactive"},
      {"compound": "CC(=O)O[C@@H]1c2c3c(cc(O)c2C(=O)O[C@@H]1C)O[C@@]1(C)[C@@H](O)C[C@H]2C(C)(C)C(=O)C=C[C@]2(C)[C@@H]1C3", "Potency": "inactive"},
      {"compound": "C[C@@H]1O[C@@H](O[C@H]2[C@H](O)[C@@H](O)[C@H](OC[C@H]3O[C@@H](OC(=O)[C@]45CCC(C)(C)C[C@H]4C4=CCC6[C@@]7(C)CC[C@H](O[C@@H]8OC[C@H](O)[C@H](O[C@@H]9O[C@H](CO)[C@@H](O)[C@H](O)[C@H]9O)[C@H]8O)[C@@](C)(CO)C7CC[C@@]6(C)[C@]4(C)CC5)[C@H](O)[C@@H](O)[C@@H]3O)O[C@@H]2CO)[C@H](O)[C@H](O)[C@H]1O", "note": "(some centres not stated)", "activity change, negative = cytotoxicity": "-0.716% [at 6.55 µM] (inactive)"},
      {"compound": "CCOC(=O)C(CCc1ccccc1)NC1CSC(c2cccs2)CN(CC(=O)O)C1=O", "note": "(configuration not stated)", "Potency": "inactive"},
      {"compound": "O=c1[nH]ccc2cc(OC3CCNCC3)ccc12", "Potency": "inactive"},
      {"compound": "C=C1CCC2C(C)(COC(C)=O)CCCC2(C)C1CCC(C)CC(=O)O", "note": "(configuration not stated)", "Potency": "inactive"},
      {"compound": "C=C1C(O)CC2C(C(=O)O)=COC(O[C@@H]3O[C@H](COC(=O)/C=C/c4ccc(O)cc4)[C@@H](O)[C@H](O)[C@H]3O)C12", "note": "(some centres not stated)", "Potency": "inactive"},
      {"compound": "NC1CCCCN(c2c(F)cc3c(=O)c(C(=O)O)cn(C4CC4)c3c2Cl)C1", "note": "(configuration not stated)", "Potency": "inactive"},
      {"compound": "CC(C)(O)/C=C/C1=CC(=O)[C@@](C)(O)C[C@H]1O", "Potency": "inactive"},
      {"compound": "CC(=O)O[C@H]1C[C@@]2(C)[C@@H](CC[C@H]3[C@@]4(C)C=CC(=O)[C@@H](C)[C@@H]4[C@H](O)C(=O)[C@@]32C)/C1=C(/CCC=C(C)C)C(=O)O", "Potency": "inactive"},
      {"compound": "C=C(C)[C@@H]1CC[C@]2(C)CC[C@]3(C)[C@H](CC[C@@H]4[C@@]5(C)CC[C@@H](O)C(C)(C)[C@@H]5CC[C@]43C)[C@@H]12", "Potency": "inactive"},
      {"compound": "CC1=CC(=O)CC(C)(C)C1CCC(C)O[C@@H]1O[C@H](CO[C@@H]2OC[C@@H](O)[C@H](O)[C@H]2O)[C@@H](O)[C@H](O)[C@H]1O", "note": "(some centres not stated)", "Potency": "inactive"},
      {"compound": "COC(=O)C[C@H]1[C@]2(C)C3=C(C)[C@H](c4ccoc4)C[C@H]3O[C@@H]2[C@H](OC(C)=O)C2[C@](C)(C(=O)OC)C=CC(=O)[C@@]21C", "note": "(some centres not stated)", "Potency": "inactive"},
      {"compound": "Cc1oc2ccccc2c1CNC(=O)NCc1cccs1", "Potency": "inactive"},
      {"compound": "C=C1[C@H](OC(C)=O)[C@H]2[C@@H](OC(C)=O)[C@](C)(OC(C)=O)C[C@]2(OC(C)=O)C(=O)[C@H](C)/C=C/C(C)(C)C(=O)[C@H](OC(=O)C(C)C)[C@H]1OC(C)=O", "Potency": "inactive"}
    ]}
  ]
}
